The values that follow come from PubChem BioAssay (Tox21).

Records with an inconclusive call do not appear. Where a call stands in place of a potency, no number is given. Active and inactive are the calls of the source. Unless noted, calls follow the shape of the dose curve; as a rule, active = well fitted cell-killing curve with a large enough effect in the repeat runs; inconclusive = weak or mixed curves, or effect the other way; inactive = flat fitted curve, though single readings scatter.

Estrogen receptor beta (Homo sapiens), sequence (Q92731 whole entry, looked up): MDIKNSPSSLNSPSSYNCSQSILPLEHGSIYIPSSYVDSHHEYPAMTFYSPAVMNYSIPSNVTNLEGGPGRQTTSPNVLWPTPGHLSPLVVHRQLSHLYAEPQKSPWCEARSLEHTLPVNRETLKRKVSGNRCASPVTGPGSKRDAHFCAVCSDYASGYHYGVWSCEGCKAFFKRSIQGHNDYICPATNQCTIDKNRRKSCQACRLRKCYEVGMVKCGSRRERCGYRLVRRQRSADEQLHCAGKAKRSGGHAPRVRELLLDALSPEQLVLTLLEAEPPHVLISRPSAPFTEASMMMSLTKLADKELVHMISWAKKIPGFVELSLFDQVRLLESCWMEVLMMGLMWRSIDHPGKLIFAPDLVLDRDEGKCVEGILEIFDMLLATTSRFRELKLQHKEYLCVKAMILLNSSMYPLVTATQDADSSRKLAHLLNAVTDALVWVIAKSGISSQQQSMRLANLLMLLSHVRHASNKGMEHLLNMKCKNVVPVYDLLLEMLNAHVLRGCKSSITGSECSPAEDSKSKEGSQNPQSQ

One experiment has as its target Estrogen receptor beta (Homo sapiens) (UniProt Q92731). The experiment is described as follows: qHTS assay to identify small molecule antagonists of the estrogen receptor beta (ER-beta) signaling pathway (AID 1259378; active = well fitted inhibition curve with a large enough effect in the signal ratio in the repeat runs, not every such curve was filed as active; the % refers to the signal ratio). As to conditions: ER-beta-UAS-bla HEK293T, beta-lactamase FRET ratio, 16 h; series mostly up to 92.4 µM. The method in brief: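 ER-beta-UAS-bla HEK293T (GripTite) cells in 2% charcoal-stripped FBS medium were preincubated 6 hr at 37C, dosed with compound, then stimulated with 1 nM E2 (final) for 16 hr; beta-lactamase reporter read by B/G FRET fluorescence after 2 hr substrate loading.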
Background: Quantitative high-throughput screening tests each substance at several concentrations.
As for `CC(C)=CCCC(C)C=O` (stereo not drawn), the Potency entry was “inactive”. Turning to `CCC(C)CCCC(C)(C)O` (stereo not drawn), the Potency result was “inactive”. Still for that read-out and setting: the result for `CC/C=C\CCO` reads “inactive”.

As to `C=CC(C)CCC=C(C)C` (stereo not drawn), the Potency entry was “inactive”.

As for `NC(=O)c1ccccc1C(N)=O`, the Potency result was “inactive”. Take `CC(C)(C(=O)O)c1ccc(C(O)CCCN2CCC(C(O)(c3ccccc3)c3ccccc3)CC2)cc1` (stereo not drawn): the Potency entry is “inactive”. On the same count and under the same terms, then `CCCc1ccc(OC)cc1`, with “inactive”; and `O=C1CCCN1CCO`, with “inactive”. As to `CCCCCO`, the Potency result was “inactive”. Still for that read-out and setting: then `CC(CCl)OC(C)CCl` (stereo not drawn), with “inactive”. `O=c1[nH][nH]c2ccccc12`: the Potency entry was “inactive”.

System in the next experiment: not listed separately
Nature of the experiment: qHTS assay to identify small molecule agonists of the androgen receptor (AR) signaling pathway in the presence of an antagonist - cell viability counter screen (AID 1259379). Also: nearly all actives have a fitted effect of over 25% in size. Also: potency is read from the fitted curve at half-maximal effect. As to conditions: MDA-kb2 viability, CellTiter-Fluor, 16 h; series mostly up to 92.4 µM. The method in brief: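 Viability counter screen: CellTiter-Fluor fluorescence, measured in the same wells as the luciferase read-out. MDA-kb2 cells, 3,000/well, with nilutamide at 3.0uM final and compounds at 15 concentrations, 16 hr at 37C, 0% CO2.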
On to `Nc1nc(Cl)nc2c1ncn2[C@H]1C[C@H](O)[C@@H](CO)O1`, for which the Potency entry was “inactive”.

Take `Cc1cc(SC2=C(O)C[C@@](CCc3ccc(N)cc3)(C(C)C)OC2=O)c(C(C)(C)C)cc1CO`: the Potency result was “inactive”.

With `CCCCOC(=O)CC#N`, the Potency result is “inactive”. On the same count and under the same terms, the result for `CC(C)=CCCC(C)C=O` (stereo not drawn) reads “inactive”; that for `CCC(C)CCCC(C)(C)O` (stereo not drawn), “inactive”. `CC1(COc2ccc(CC3SC(=O)NC3=O)cc2)CCCCC1` (stereo not drawn): the Potency entry was “inactive”. Turning to `Cc1c(Nc2ncccc2C(=O)O)cccc1C(F)(F)F`, the Potency entry is “inactive”.

As to `CC(C)C/C=C(\C=O)c1ccccc1`, the Potency entry was “inactive”. The same measure, in the same setting: the result for `CC/C=C\CCO` reads “inactive”. The same measure, in the same setting: the result for `CCCCCCCCCCCCCCCCN` reads “inactive”; that for `O=C(OCCCCCOC(=O)c1ccccc1)c1ccccc1`, “inactive”; that for `O=[N+]([O-])c1cccc(I)c1`, “inactive”.

On to `CC(CC(C#N)(c1ccccc1)C(C)C)N(C)C` (stereo not drawn), for which the Potency result was “inactive”. For `Nc1ccc(-c2ccc(F)cc2)cc1`, the Potency result was “inactive”. For `CCCC(=O)OCCC(C)C`, the Potency result is “inactive”. Regarding `Cc1ccc(NC(=O)c2ccc(CN3CCN(C)CC3)cc2)cc1Nc1nccc(-c2cccnc2)n1`, the Potency entry was “inactive”. Still for that read-out and setting: then `CC(C)NC(=O)c1ccccc1N`, with “inactive”. With `NC(=O)c1ccccc1C(N)=O`, the Potency entry was “inactive”.

Consider `CCc1ccc2c(c1)C(=O)c1ccccc1C2=O`, for which the Potency result was “inactive”. With `COC(=O)Cc1cccc2ccccc12`, the Potency entry was “inactive”.

Regarding `CC(C)C[C@H](NC(=O)[C@H](Cc1ccccc1)NC(=O)c1cnccn1)B(O)O`, the Potency was 47.3 nM (active). Same read-out and setting: the result for `CC(C)(C(=O)O)c1ccc(C(O)CCCN2CCC(C(O)(c3ccccc3)c3ccccc3)CC2)cc1` (stereo not drawn) reads “inactive”; that for `CCCc1ccc(OC)cc1`, “inactive”. On the same count and under the same terms, the result for `O=Cc1ccc([N+](=O)[O-])cc1` reads “inactive”; that for `O=C1CCCN1CCO`, “inactive”. On the same count and under the same terms, the result for `O=C(Cl)c1ccc(F)c(Cl)c1` reads “inactive”. For `O=C(O)CCc1nc2ccccc2[nH]1`, the Potency result is “inactive”. Still for that read-out and setting: then `Nc1cccc2c(=O)[nH][nH]c(=O)c12`, with “inactive”.

Take `CCC(C(=O)O)c1ccc(N2Cc3ccccc3C2=O)cc1` (stereo not drawn): the Potency entry is “inactive”. `O=C(C1CCCCC1)N1CC(=O)N2CCCc3ccccc3C2C1` (stereo not drawn): the Potency entry was “inactive”. Still for that read-out and setting: the result for `N#CCCCC(C#N)CCC#N` (stereo not drawn) reads “inactive”; that for `O=C(O)c1cccc(C(=O)O)c1C(=O)O`, “inactive”; that for `CCCCCO`, “inactive”. Still for that read-out and setting: then `O=C(OCCN1CCOCC1)c1cccnc1Nc1cccc(C(F)(F)F)c1`, with “inactive”; and `C[C@H](N)C(=O)N[C@@H](C)C(=O)NC1[C@H]2CN(c3nc4c(cc3F)c(=O)c(C(=O)O)cn4-c3ccc(F)cc3F)C[C@@H]12` (stereo partly drawn), with “inactive”.

Turning to `CS(C)=O`, the Potency result is “inactive”.

Regarding `O=c1[nH][nH]c2ccccc12`, the Potency entry was “inactive”.
